Among all 200,000 compounds or so, about 330 (0.17%) were called active.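 The calls were made as follows: active = activation factor of 2 or more at 20 µM, a signal rise over negative controls twice the positive control's; inactive = the rest.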 The full list was thinned out, with actives kept by preference. Where a SMILES comes first, the peptide text is derived from it. [ ]: non-standard residue; d: D form. ξ: configuration not given here. ξM = CSCCC(N)C(=O)O
tested on: alkaline phosphatase, intestinal [Bos taurus]; assay: bovine intestinal alkaline phosphatase activators, primary screen, biochemical, bovine IAP, CDP-star luminescence (AID 1016); conditions: purified bovine IAP, 30 min, at 20 µM, hits give high values, fold of DMSO-control signal, blank-subtracted

Row | Structure (SMILES) | activation factor
1 | COc1ccccc1Nc1nc(N)nc(CN(C)C2CCCCC2)n1 | 0.9 (inactive)
2 | COc1ccc(C(=O)Nc2ccc(NC(=O)C(C)C)nc2)cc1 | 0.9 (inactive)
3 | OCCCN1c2ccccc2Nc2nnc(-c3ccccc3)cc21 | 9 (active)
4 | CC(C)CC(CO)N1CCN(C(=O)c2ccc(Cl)cc2Cl)CCC1=O (centres undefined) | 1.2 (inactive)
5 | COc1ccc(C2SCCN2S(=O)(=O)c2ccccc2)cc1OC (centres undefined) | 1 (inactive)
6 | CN(C)S(=O)(=O)Oc1ccccc1C(=O)Nc1ccccc1Cl | 0.9 (inactive)
7 | COCCNc1cc(NCCOC)c([N+](=O)[O-])cc1[N+](=O)[O-] | 1.3 (inactive)
8 | COCc1c(N)c(C)nc(Cl)c1C#N | 1.1 (inactive)
9 | COC(=O)CNC(=O)C(CCSC)NC(C)=O (centres undefined) (Ac-[ξM]-Gly-OMe) | 1 (inactive)
10 | Cc1csc(SCC(=O)Nc2sccc2C#N)n1 | 1.2 (inactive)
11 | Cc1ccc(C(=O)NC(=S)NCc2cccnc2)cc1 | 1 (inactive)
12 | CN(CCc1ccccn1)C(=O)CCC1CCCN(Cc2ccccc2OC(F)F)C1 (centres undefined) | 1.1 (inactive)
13 | CCNS(=O)(=O)c1ccc(NC(=O)Nc2cccc(C(F)(F)F)c2)cc1 | 0.6 (inactive)
14 | N#C/C(=C/c1cccc([N+](=O)[O-])c1)c1nnc2n1CCCCC2 | 0.5 (inactive)
15 | CCCn1c(C(O)c2cc(OC)ccc2OC)nc2ccccc21 (centres undefined) | 73.3 (active)
16 | C/C(Cc1ccccc1)=N\NC(=O)CNC(=O)c1cccc(Br)c1 | 0.9 (inactive)
17 | S=C(NCc1cccnc1)Nc1ccc(Cl)cc1Cl | 0.9 (inactive)
18 | Cc1ccc(NC(=O)c2csc3c2CCCC3)cc1 | 0.9 (inactive)
19 | CCCCC(CC)CNC(=O)C(=O)C1C(=O)Nc2ccccc21 (centres undefined) | 0.9 (inactive)
20 | COc1ccc(C2N=C(N)N=C(N)N2c2ccccc2)cc1OC (centres undefined) | 3 (active)

Row | Structure (SMILES) | activation factor
21 | CCN(CC)CCCSc1nc2ccccc2s1 | 1.1 (inactive)
22 | O=C(CCCn1c(=O)c2sccc2n(CC(=O)NCC2CCCO2)c1=O)NCc1ccco1 (centres undefined) | 1 (inactive)
23 | Cc1ccc(NC(=O)NC(=O)N(C2CCCCC2)S(=O)(=O)c2ccccc2)cc1 | 1.1 (inactive)
24 | CCn1cc(/C=C2/SC(=S)NC2=O)c(C)n1 | 1.1 (inactive)
25 | CCc1cc(-c2n[nH]c(=S)n2CC(C)C)cs1 | 1 (inactive)
26 | COc1ccc(CCNc2cc(C)nc3c(-c4ccc(Cl)cc4)c(C)nn23)cc1OC | 0.9 (inactive)
27 | CN(C)S(=O)(=O)c1cccc(NC(=O)COC(=O)C2(c3ccccc3F)CCCC2)c1 | 1.1 (inactive)
28 | O=C(Nc1cccn(Cc2ccccc2Cl)c1=O)NC1CCCCC1 | 1 (inactive)
29 | [O-][n+]1c2c(nn1-c1ccc(Cl)c(Cl)c1)-c1nonc1CC2 | 1.1 (inactive)
30 | N#Cc1c(-c2ccc(Cl)cc2)c2c([nH]c1=S)CCCC2 | 0.8 (inactive)
31 | COc1ccc(/C=N/NC(=O)CNC(=O)c2ccc(S(=O)(=O)N3CCCC3)cc2)c(OC)c1 | 1.1 (inactive)
32 | Cc1ccc(OCCCC(=O)NC(C)c2ccccc2)c(C)c1 (centres undefined) | 1 (inactive)
33 | CN(C)c1ccc(/C=N/NC(=O)c2ccc(Cn3cc(Br)cn3)o2)cc1 | 1 (inactive)
34 | Cc1nn(Cc2ccc(F)cc2)c(C)c1NC(=O)c1cccnc1Cl | 1.1 (inactive)
35 | CC(=O)N/C(=C/c1ccc(OC(F)F)cc1)C(=O)O | 1 (inactive)
36 | CCC(=O)N1c2ccccc2NC2=C(C(=O)CCC2)C1c1ccco1 (centres undefined) | 1 (inactive)
37 | Cc1ccc(Cl)c(NC(=O)CN(C)CC(=O)Nc2ccc(F)c(F)c2F)c1Cl | 1.3 (inactive)
38 | COc1cccc(-c2ccc(C#N)c(SCC(=O)NCCc3ccc(Cl)cc3)n2)c1 | 0.8 (inactive)
39 | COc1ccccc1NC1=NC(c2ccc(Cl)cc2)N=C(N)N1 (centres undefined) | 2.7 (active)
40 | CCOC(=O)COc1cc(O)c2c(=O)cc(-c3ccccc3)oc2c1 | 1.1 (inactive)

Row | Structure (SMILES) | activation factor
41 | Cc1[nH]c2c(C(=O)N3CCCC(CCC(=O)NCc4ccccc4F)C3)cccc2c1C (centres undefined) | 1.3 (inactive)
42 | NS(=O)(=O)c1ccc(NC(=O)COC(=O)C2(c3ccc(F)cc3)CCCC2)cc1 | 2.7 (active)
43 | NC(=O)COC(=O)c1cc(S(=O)(=O)N2CCN(c3ccccc3)CC2)ccc1Cl | 1.1 (inactive)
44 | CC1CN(C(=O)c2ccccc2NS(=O)(=O)c2cccc([N+](=O)[O-])c2)CC(C)O1 (centres undefined) | 0.9 (inactive)
45 | O=C1c2ccccc2NC(c2ccccc2O)N1NS(=O)(=O)c1ccccc1 (centres undefined) | 1 (inactive)
46 | COc1ccccc1NC(=O)CN1CCN(S(=O)(=O)c2ccc(Br)cc2)CC1 | 1 (inactive)
47 | CC(=O)Nc1ccccc1OC(=O)N1CCOCC1 | 0.9 (inactive)
48 | O=C(Oc1ccc2c(c1)CCC2)N1CCOCC1 | 2.4 (active)
49 | C[C@@H](O)c1nc2ccccc2n1N | 0.9 (inactive)
50 | O=[N+]([O-])c1ccc2c(c1)C(N1CCOCC1)/C(=C/C1(O)CCCCC1)O2 (centres undefined) | 1.1 (inactive)
51 | C=C(C)c1cccc(C(C)(C)NC(=O)NCCN(CC)CC)c1 | 1.2 (inactive)
52 | CCS(=O)(=O)N1Cc2ccccc2CC1C(=O)Nc1nc2ccc(F)cc2s1 (centres undefined) | 1 (inactive)
53 | CCOC(=O)CN1CCC(c2ccccc2)CC1 | 1 (inactive)
54 | CCn1c(SCC(=O)Nc2ccccc2F)nc2c(c1=O)SC(C)C2 (centres undefined) | 2 (active)
55 | O=C1C2C3C=CC(C3)C2C(=O)N1c1ccc(-c2nc3ccccc3c(=O)o2)cc1 (centres undefined) | 1.1 (inactive)
56 | COc1cc2c(cc1NC(=O)CN1CCN(S(=O)(=O)c3ccc(F)cc3)CC1)oc1ccccc12 | 2 (active)
57 | Cc1ccccc1CCN(CC(=O)NC1CCCCC1)C(=O)c1csnn1 | 1 (inactive)
58 | NC(=O)C1CCN(C(=O)COc2cccc3cccnc23)CC1 | 1 (inactive)
59 | COc1cc(C(O)c2nc3ccccc3n2C)cc(OC)c1OC (centres undefined) | 1 (inactive)
